From PubChem BioAssay (NCI) come the findings set out here.

Each structure is given as a SMILES string. About 83,000 compounds went through this panel and 20% of them were active in at least one assay; those are over-represented in the sample as a whole.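 Assay: single dose, 48 h. Readout: percent growth (0 = no net growth; negative = cell death). Active: <10.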 The source made the active and inactive calls.

The test concerns MDA-MB-468 breast. Put plainly: NCI-60 one-dose screen, 48 h (100 = growth as untreated, 0 = no growth, -100 = all killed). The conditions noted are these: 10 µM unless noted.
Take `Fc1ccc(N/N=C/c2ccc(-n3cccn3)cc2)cc1`: the growth is 121% (inactive).

Turning to `Nc1ccc([N+](=O)[O-])cc1N=C/C=C/c1ccccc1`, the growth was 46.4% (inactive).

With `CCN(CC)CCC(=O)Nc1ccc(Cn2nnc3c2C(=O)c2nnn(Cc4ccc(NC(=O)CCN(CC)CC)cc4)c2C3=O)cc1`, the growth is -66.4% (active).

In the case of `Oc1ccc(-c2nnc(SCc3ccc(O)c4ncccc34)o2)cc1`, the growth was 10.8% (inactive).

Consider `OC(CCN1CCCCC1)(c1ccccc1)c1ccccc1`, for which the growth is 101% (inactive).

Regarding `Oc1cccc2c1NCCC2`, the growth is -8.83% (active).

Regarding `CS(=O)(=O)c1nccc(-c2c(-c3cccc(OCc4ccc(F)cc4)c3)nc3sccn23)n1`, the growth was -63.6% (active).

With `COc1ccc(NC2=C(I)C(=O)c3ncccc3C2=O)cc1`, the growth is -58% (active).

With `Cc1ccc(NC(=O)c2sc3nc4c(cc3c2N)C(=O)CCC4)cc1C`, the growth was 50.7% (inactive).

For `COc1cnc2c(c1)C(=O)c1c-2n(CCCN2CCCC2)c(=O)c2cc(F)ccc12`, the growth is -29.5% (active).

As for `CCCC(=O)Nc1ccc2c(c1)CN1C(=O)c3ccccc3C1=N2`, the growth was 97.8% (inactive).

Consider `C=C(C)[C@@H]1CC[C@]2(CO)CC[C@]3(C)[C@H](CC[C@@H]4[C@@](C)(CCCN)[C@H](C(=C)C)CC[C@]43C)[C@@H]12`, for which the growth is -71.4% (active).

As to `OCCN(CCO)c1ccc2ccccc2c1`, the growth was 107% (inactive).

As to `CCN=C1C=CC(=C(c2ccc(N(CC)CC)cc2)c2ccc(N(CC)CC)cc2)c2ccccc21`, the growth is -74.1% (active).

As to `C=C1C(=O)O[C@H]2[C@H]1CC/C(COC(=O)NCCc1c[nH]c3ccccc13)=C\CC[C@@]1(C)O[C@@H]21`, the growth was -6.71% (active).
